Reference: PubChem BioAssay (NCATS)
Records with an inconclusive call do not appear. Where a call stands in place of a potency, no number is given. The source made the active and inactive calls. Calls follow the shape of the dose curve; as a rule, active = well fitted curve in the direction sought with a large enough effect; inconclusive = small, poorly fitted or top-dose-only effect, or another doubt; inactive = no such curve, though single readings can be large; an effect the other way counts as inactive or inconclusive.
Also: nearly all actives have a fitted effect of over 70% in size.
Potency is read from the fitted curve at half-maximal effect.

Experiment: Primary qHTS for inhibitors of nuclear receptor binding SET domain protein 2 (NSD2) in an isogenic RCH-ACV NSD2 p.E1099K mutant (9B) (AID 1645876)
Conditions: RCH-ACV NSD2 E1099K (9B) viability, CellTiter-Glo, 72 h; series mostly up to 44.9 µM
With `O=C(Nc1ccc2c(c1)CCN(Cc1ncn[nH]1)C2)c1ccccc1-c1ccc(C(F)(F)F)cc1` the Potency was “inactive”. With `COC(=O)C1=C(C)NC(C)=C(C(=O)OC)C1c1cccc(NC(=O)NCCCN2CCC(c3cccc(OC)c3)CC2)c1` the Potency was 4.59 µM (active). With `O=C(Nc1ccc2[nH]ncc2c1)C1CCC1` the Potency was “inactive”. With `CC1(C)S[C@@H]2[C@H](NC(=O)[C@H](N)c3ccccc3)C(=O)N2[C@H]1C(=O)O` the Potency was “inactive”. For `Brc1c(Br)c(Br)c2n[nH]nc2c1Br`, the Potency was “inactive”. In the case of `CCNc1nc2c(ncn2[C@H]2C[C@H](O)[C@@H](CO)O2)c(=O)[nH]1`, the Potency is reported as “inactive”. In the case of `CS(=O)(=O)c1ccc(-n2nc(C(F)(F)F)cc2-c2ccc(F)cc2)cc1`, the Potency is reported as “inactive”. With `CCN(CC)CCCCNc1ncc2cc(-c3c(Cl)cccc3Cl)c(NC(=O)NC(C)(C)C)nc2n1` the Potency was 1.45 µM (active). In the case of `O=C1NC(=O)/C(=C/c2ccc3nccnc3c2)S1`, the Potency is reported as “inactive”.

Experiment: Primary qHTS for inhibitors of nuclear receptor binding SET domain protein 2 (NSD2) in an RCH-ACV wild type WT cells (2C) (AID 1645877)
Conditions: RCH-ACV (leukaemia line) NSD2 WT (2C) viability, CellTiter-Glo, 72 h; series mostly up to 44.9 µM
With `COC(=O)C1=C(C)NC(C)=C(C(=O)OC)C1c1cccc(NC(=O)NCCCN2CCC(c3cccc(OC)c3)CC2)c1` the Potency was 4.59 µM (active). In the case of `O=Cc1ccc(O)c(O)c1O`, the Potency is reported as 16.8 µM (active). For `O=C(Nc1ccc2[nH]ncc2c1)C1CCC1`, the Potency was “inactive”. In the case of `CCCCN(CC)c1nc(C)nc2c1c(C)cn2-c1c(C)cc(C)cc1C`, the Potency is reported as “inactive”. For `CC1(C)S[C@@H]2[C@H](NC(=O)[C@H](N)c3ccccc3)C(=O)N2[C@H]1C(=O)O`, the Potency was “inactive”. With `Brc1c(Br)c(Br)c2n[nH]nc2c1Br` the Potency was “inactive”. In the case of `CCNc1nc2c(ncn2[C@H]2C[C@H](O)[C@@H](CO)O2)c(=O)[nH]1`, the Potency is reported as “inactive”. With `CS(=O)(=O)c1ccc(-n2nc(C(F)(F)F)cc2-c2ccc(F)cc2)cc1` the Potency was “inactive”. For `CCN(CC)CCCCNc1ncc2cc(-c3c(Cl)cccc3Cl)c(NC(=O)NC(C)(C)C)nc2n1`, the Potency was 3.65 µM (active).
